Most compounds without a hit are left out; they make up all but 0.52% or so of the library.
Sa growth 42C = S. aureus growth inhibition; relative growth, % (concentration not given with the values); S. aureus RN4220 growth, OD600, 20 h, 42 °C; stronger effect = lower value; hit rate 0.53% among 170,000;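 active = relative growth at most 50% at the other temperature and 20+ points below 30 °C, or under 10% at both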
S aureus helic = blocks Staphylococcus aureus DNA helicase. purified S. aureus helicase, fluorescence unwinding assay. inhibition, % (test concentration not listed). hit rate 0.05% among 120,000. AID 485395; in the data active = inhibition above about 25%, passing the limit was not always enough;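 note: 0% = mean of negative control wells and 100% = mean of positive control wells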
* hit, by the source's call; / = no result shown; ! = not confirmed by another sample.

SMILES	Sa growth 42C	S aureus helic
CC(=O)OC1CC2(C)C(CCC3C2CCC2(C)C(OC(C)=O)CCC32)CC1=O (stereo not drawn)	89.6	/
CN1C(=O)/C(=C/c2ccc(I)o2)C(=O)NC1=S	51.6	21.0
COc1ccc(C(CN(C)C)C2(O)CCCCC2)cc1 (stereo not drawn)	0.0*!	/
O=C1NC(=S)NC(=O)C1=Cc1ccccc1	94.6	4.0
Clc1ccc(CON=C(Cn2ccnc2)c2ccc(Cl)cc2Cl)c(Cl)c1	0.0*	/
C=CCN1C(=O)CN=C(c2cccs2)c2c1sc1c2CCC1	114.3	9.0
CC(=O)OC1CCC2(C)C3CCC4(C)C(OC(C)=O)CCC4C3CC(O)C2(O)C1 (stereo not drawn)	90.7	/
O=C(O)c1ccccc1C(=O)Nc1cccc2ccccc12	/	8.0
CC(=O)N1CCCCC1c1cccnc1.O=[N+]([O-])O.[Ag] (stereo not drawn)	5.0*	6.0
OC(CNCC1CCCCC1)c1ccccc1 (stereo not drawn)	80.3	18.0
N#CC(C#N)=NNc1ccc(-n2ccc(C(F)(F)F)n2)cc1	-0.4*	-10.0
CN(C)[C@@H]1C(=O)C(C(N)=O)=C(O)[C@@]2(O)C(=O)C3=C(O)c4c(O)cccc4[C@@](C)(O)[C@H]3[C@H](O)[C@@H]12	-0.6*	/
CCOC(=O)c1c(C)n(Cc2ccccc2)c2ccc(O)cc12	100.2	4.0
Clc1ccc(COC(Cn2ccnc2)c2ccc(Cl)cc2Cl)c(Cl)c1 (stereo not drawn)	0.0*!	/
CC(=O)[O][Hg][c]1ccccc1	-0.7*	/
Oc1cc(Cl)ccc1Oc1ccc(Cl)cc1Cl	-0.7*	/
Nc1c(C(=O)NC2CC2)c2nc3ccccc3nc2n1Cc1ccccc1	102.1	-10.0
CN1CC=C(c2c[nH]c3ccccc23)CC1	79.9	-5.0
CCOC(=O)CSC(c1ccccc1)c1c(C(=O)OC)[nH]c2ccccc12 (stereo not drawn)	161.6	3.0
O=C1NC(=O)C(=Cc2ccc(-c3cc(C(=O)O)ccc3Cl)o2)C(=O)N1	92.9	32.0
NP1(=O)C=C(c2ccccc2)OC(c2ccccc2)=C1	100.7	-14.0
O=S(=O)(c1ccc(Cl)cc1)N1CCCCC1c1cccnc1 (stereo not drawn)	80.7	3.0
CCOc1ccccc1C=C(C#N)C#N	73.0	/
CC(C)N(Cc1ccccc1)C(=O)C(C)(C)C	84.3	14.0
CCOC(=O)c1c(-c2ccccc2)n(Cc2ccccc2)c2ccc(O)c(CN(C)C)c12	-0.9*	5.0
SMILES	Sa growth 42C	S aureus helic
O=C1C=Cc2ccc3c4c(ccc1c24)C=CC3=O	71.6	48.0*
CN(C)CCC(=O)c1ccccc1	66.1	1.0
CN[C@@H]1C2CN3CCC(O2)[C@@H]13 (stereo partly drawn)	97.8	-2.0
CC1(C)CC(C)(O)P(C)(=O)O1 (stereo not drawn)	79.5	-1.0
CC1CCCCN1C(=O)Cn1cc(C(=O)c2ccccc2)c2ccccc21 (stereo not drawn)	108.7	16.0
O=P1(Nc2ccc(Br)cc2)CC=CC1	/	-19.0
C1=C(c2c[nH]c3ccccc23)CCN(Cc2ccccc2)C1	-0.9*	7.0
CN(C)P(=O)(OCC(F)(F)F)N(C)C	97.5	12.0
CC(C)OP(=S)(OC(C)C)OC(C)C	110.0	16.0
CCCSc1nc2ccccc2c(=O)n1-c1ccccc1F	79.3	5.0
COc1ccc(Cc2nc3ccccc3n2Cc2ccccc2)cc1	79.3	4.0
CC1=NN(c2ccccc2)C(=O)/C1=C\c1c(O)[nH]c(=O)[nH]c1=O	95.4	0.0
CCCCCCCCCCCCCCCC[n+]1ccccc1	-0.8*	/
C[CH2][Hg][S]c1ccccc1C(=O)O	-0.5*	/
CCN(CC)P1(=S)N(c2ccccc2)N=C2C=C(C)c3ccccc3N21 (stereo not drawn)	91.9	-12.0
COc1ccc(C)cc1CCNCc1ccncc1	74.0	-7.0
CN(C)[C@@H]1C(=O)C(C(N)=O)=C(O)[C@@]2(O)C(=O)C3=C(O)c4c(O)ccc(Cl)c4[C@@](C)(O)[C@H]3C[C@@H]12	-0.1*	/
